Source: PubChem BioAssay (NCATS)
Where “and” joins values, the source holds several entries; their conditions need not be identical. Equal entries are not always repeated. Records with an inconclusive call do not appear. Calls of active or inactive are those of the source. Unless noted, calls come from the whole dose curve; as a rule, active = well fitted curve in the direction sought with a large enough effect; inconclusive = small, poorly fitted or top-dose-only effect, or another doubt; inactive = no such curve, though single readings can be large; an effect the other way counts as inactive or inconclusive.

Columns and labels:
[1] = qHTS for differential inhibitors of proliferation of Plasmodium falciparum line D10 (AID 1877);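 note: parasites grown with compound for 72 h before DNA staining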; note: potency is the fitted concentration of half-maximal effect
[2] = qHTS for differential inhibitors of proliferation of Plasmodium falciparum line HB3 (AID 1886); conditions: Potency: Plasmodium falciparum HB3 proliferation inhibition;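 note: parasites grown with compound for 72 h before SYBR Green readout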; note: potency is the fitted concentration of half-maximal effect
[3] = molecular target: Ferritin light chain (Equus caballus) (UniProt P02791); test: qHTS Validation Assay for Identification of Novel General Anesthetics (AID 2323); note: % is set by controls: 0 for no effect and ±100 for the full control effect
Chain of Ferritin light chain (Equus caballus) (P02791 2-175 limits assumed): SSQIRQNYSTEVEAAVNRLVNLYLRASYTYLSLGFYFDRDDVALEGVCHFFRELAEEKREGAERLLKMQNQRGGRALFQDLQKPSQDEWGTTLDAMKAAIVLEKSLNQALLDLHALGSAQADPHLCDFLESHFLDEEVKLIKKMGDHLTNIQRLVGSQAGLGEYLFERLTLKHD
Outline: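 Apoferritin from horse spleen (10 uM) was mixed with 1-aminoanthracene at 50% saturation in PBS, then compounds were added. After 10 min at room temperature, fluorescence was read (ex 380 nm, em 535 nm) and normalized to free-probe and complex controls.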

[4] = molecular target: ATP-dependent DNA helicase Q1 (Homo sapiens) (UniProt P46063); test: qHTS Validation Assay for Inhibitors of RecQ-Like Dna Helicase 1 (RECQ1) (AID 2353);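 note: plate controls were DMSO vehicle for no effect and enzyme-free control for full effect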
Chain of ATP-dependent DNA helicase Q1 (Homo sapiens) (P46063 whole entry, looked up): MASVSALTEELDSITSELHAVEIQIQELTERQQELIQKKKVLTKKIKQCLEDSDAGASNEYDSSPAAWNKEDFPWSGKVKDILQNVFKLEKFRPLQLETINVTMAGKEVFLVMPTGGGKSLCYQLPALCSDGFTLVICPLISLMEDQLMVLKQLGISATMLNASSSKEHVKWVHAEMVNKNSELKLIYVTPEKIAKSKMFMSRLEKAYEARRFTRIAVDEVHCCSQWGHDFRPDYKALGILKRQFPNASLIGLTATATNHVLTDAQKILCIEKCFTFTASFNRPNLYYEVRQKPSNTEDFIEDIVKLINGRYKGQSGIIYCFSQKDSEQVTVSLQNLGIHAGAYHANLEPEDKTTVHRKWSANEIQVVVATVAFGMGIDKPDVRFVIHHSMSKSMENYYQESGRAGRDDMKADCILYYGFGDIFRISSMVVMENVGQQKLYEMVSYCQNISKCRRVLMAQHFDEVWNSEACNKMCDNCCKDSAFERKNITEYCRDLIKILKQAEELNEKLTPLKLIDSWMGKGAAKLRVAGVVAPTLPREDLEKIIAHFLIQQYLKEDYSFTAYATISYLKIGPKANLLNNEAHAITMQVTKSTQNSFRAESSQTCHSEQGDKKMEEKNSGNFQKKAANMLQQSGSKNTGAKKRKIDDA
Outline: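 RECQ1T1 50 nM; forked duplex (20 bp + 30-nt ss tails) 200 nM, ATP 2 mM final; pH 8.0, 2 mM MgCl2, 2.5 ug/ml poly(dI-dC); 15 min compound preincubation; discontinuous kinetic read over 2 h at RT.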

[5] = Validation screen for inhibitors of Lassa infection (AID 463096; calls by dose curve; note: % is set by controls: 0 for no effect and ±100 for the full control effect)
[6] = molecular target: DNA dC->dU-editing enzyme APOBEC-3G (Homo sapiens) (UniProt Q9HC16); test: qHTS for inhibitors of Vif-A3G interactions: Validation (AID 588379); note: 0% is about no effect
Chain of DNA dC->dU-editing enzyme APOBEC-3G (Homo sapiens) (Q9HC16 whole entry, looked up): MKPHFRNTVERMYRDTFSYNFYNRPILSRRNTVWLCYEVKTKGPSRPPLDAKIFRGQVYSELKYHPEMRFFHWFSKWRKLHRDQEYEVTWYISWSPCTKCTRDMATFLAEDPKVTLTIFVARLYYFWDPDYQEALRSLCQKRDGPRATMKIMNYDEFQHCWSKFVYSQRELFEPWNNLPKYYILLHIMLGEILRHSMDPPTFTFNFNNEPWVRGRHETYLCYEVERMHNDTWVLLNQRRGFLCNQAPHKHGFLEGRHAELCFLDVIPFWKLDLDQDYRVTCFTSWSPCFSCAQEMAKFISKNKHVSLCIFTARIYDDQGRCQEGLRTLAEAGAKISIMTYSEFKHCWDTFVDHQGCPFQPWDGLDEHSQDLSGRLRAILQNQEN
Outline: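 Yellow fluorescence (Ex 488, Em 500-530) of Vif-coexpressing HeLa A3G-eYFP cells, scanned by Acumen cytometer, reports blocked A3G degradation. Cells plated at 700/well overnight at 37 deg C before compound addition, then a further overnight compound incubation at 37 deg C.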

ICS = test: qHTS profiling for inhibitors of Plasmodium falciparum proliferation (AID 504749);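 note: 0% = DMSO vehicle and full inhibition = artemisinin control; nearly all actives have a fitted effect of over 60% in size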; conditions: P. falciparum in erythrocytes, SYBR Green DNA, 72 h; series mostly up to 28.7 µM
Outline: (§1)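 Quantitative HTS: compounds pinned into medium, infected erythrocytes added (0.3% parasitemia, 2.5% hematocrit), 72 h culture at 37 C under 5% CO2. Saponin/Triton lysis with SYBR Green I, overnight RT, then fluorescence read.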

[7] = Cell Viability - Hek293 (AID 427;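 active = compounds whose dose-response curve shows a full or clear partial loss of cell viability, called from curve shape rather than a numeric limit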;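 note: potency is the fitted concentration of half-maximal effect; cells exposed to compound for 40 hours at 37 °C before reading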); conditions: qHTS
Outline: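 Luminescent ATP content (CellTiter-Glo, 20 min at room temperature) was measured after a 40 hr, 37 °C compound exposure of HEK293 cells. AC50 values came from Hill-equation fits of qHTS concentration-response data normalized to DMSO and 100 uM tamoxifen.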

[8] = Cell Viability - H-4-II-E (AID 543);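 note: cells exposed to compound for 40 hours; % is set by controls: 0 for no effect and ±100 for the full control effect; nearly all actives have a fitted effect of over 35% in size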
Outline: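 CellTiter-Glo luminescence (intracellular ATP) measured after 40 h compound exposure at 37 °C in H-4-II-E rat hepatoma cells seeded at 1500/well. Values are AC50s fitted with the standard Hill equation.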

[9] = Cellular Toxicity (caspase-3) Jurkat (AID 655); conditions: Jurkat caspase-3 activation, luminescence, DMSO = 0%, tamoxifen = 100%; at 92.2 µM (top of the series);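 note: cells exposed to compound for 16 h at 37 °C before reading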
Outline: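 Caspase 3/7 activation is scored as increased luminescence in Jurkat cells cultured with compound for 16 hours in complete medium. AC50 values come from Hill fits of qHTS concentration-response data normalized to DMSO and 100 uM tamoxifen controls.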

[10] = MultiTox-Fluor Cytotoxicity Assay - LYMP1-001 - Live Cells (AID 947);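 note: 0% = DMSO only and full inhibition = tetraoctylammonium bromide control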
[11] = Cell Viability - LYMP2-005 (AID 967);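 note: plate controls were DMSO only for no effect and 92 µM tetraoctylammonium bromide control for full effect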
Outline: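 qHTS viability screen in LYMP2-005 cells: 24 h at 37 C with compound, ATP luminescence via CellTiter-Glo, AC50 from Hill curves.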

[12] = Cell Viability - LYMP2-013 (AID 970);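 note: 0% = DMSO only and full inhibition = tetraoctylammonium bromide control; nearly all actives have a fitted effect of over 55% in size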
Outline: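 qHTS cytotoxicity: ATP-dependent luminescence (CellTiter-Glo, 30 min room temperature) read after 24 h compound exposure at 37 C of 2500 LYMP2-013 lymphoblastoid cells per well. Concentration-response fitted with Hill equation to give AC50.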

[13] = molecular target: Estrogen receptor (Homo sapiens) (UniProt P03372); test: qHTS assay for small molecule antagonists of estrogen receptor alpha signaling (AID 588513; active = well fitted curve in the direction sought with a large enough effect in the signal ratio, with a control signal flat, not every such curve was filed as active; the % refers to the signal ratio; note: % is set by controls: 0 for no effect and ±100 for the full control effect)
Chain of Estrogen receptor (Homo sapiens) (P03372 whole entry, looked up): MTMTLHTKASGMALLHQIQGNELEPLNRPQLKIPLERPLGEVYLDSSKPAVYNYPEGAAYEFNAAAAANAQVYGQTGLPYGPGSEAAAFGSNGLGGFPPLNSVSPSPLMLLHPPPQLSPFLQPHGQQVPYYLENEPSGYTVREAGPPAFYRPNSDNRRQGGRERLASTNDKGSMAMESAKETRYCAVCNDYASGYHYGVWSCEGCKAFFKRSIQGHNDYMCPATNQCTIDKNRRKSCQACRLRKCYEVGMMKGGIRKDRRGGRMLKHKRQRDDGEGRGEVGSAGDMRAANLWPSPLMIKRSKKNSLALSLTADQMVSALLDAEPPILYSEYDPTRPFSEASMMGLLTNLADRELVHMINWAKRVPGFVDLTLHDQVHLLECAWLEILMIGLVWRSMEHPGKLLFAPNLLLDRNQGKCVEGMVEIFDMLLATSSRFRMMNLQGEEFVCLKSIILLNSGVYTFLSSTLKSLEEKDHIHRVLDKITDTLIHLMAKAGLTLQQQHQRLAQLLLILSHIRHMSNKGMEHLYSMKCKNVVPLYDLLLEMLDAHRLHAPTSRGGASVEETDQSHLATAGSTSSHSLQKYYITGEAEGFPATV
Outline: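 Cells were plated at 5000/well and incubated 4 h at 37 C. Compounds were added as 1:2 dilution series, duplicates. 17-beta-estradiol (0.5nM final) was added for 18 h before CCF4 detection.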

[14] = molecular target: Glucocorticoid receptor (Homo sapiens) (UniProt P04150); test: qHTS assay for small molecule antagonists of glucocorticoid receptor signaling (AID 588533; active = well fitted inhibition curve with a large enough effect in the signal ratio, with a control signal flat, not every such curve was filed as active; the % refers to the signal ratio;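 note: cells stimulated with 2 nM dexamethasone as agonist; % is set by controls: 0 for no effect and ±100 for the full control effect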)
Chain of Glucocorticoid receptor (Homo sapiens) (P04150 whole entry, looked up): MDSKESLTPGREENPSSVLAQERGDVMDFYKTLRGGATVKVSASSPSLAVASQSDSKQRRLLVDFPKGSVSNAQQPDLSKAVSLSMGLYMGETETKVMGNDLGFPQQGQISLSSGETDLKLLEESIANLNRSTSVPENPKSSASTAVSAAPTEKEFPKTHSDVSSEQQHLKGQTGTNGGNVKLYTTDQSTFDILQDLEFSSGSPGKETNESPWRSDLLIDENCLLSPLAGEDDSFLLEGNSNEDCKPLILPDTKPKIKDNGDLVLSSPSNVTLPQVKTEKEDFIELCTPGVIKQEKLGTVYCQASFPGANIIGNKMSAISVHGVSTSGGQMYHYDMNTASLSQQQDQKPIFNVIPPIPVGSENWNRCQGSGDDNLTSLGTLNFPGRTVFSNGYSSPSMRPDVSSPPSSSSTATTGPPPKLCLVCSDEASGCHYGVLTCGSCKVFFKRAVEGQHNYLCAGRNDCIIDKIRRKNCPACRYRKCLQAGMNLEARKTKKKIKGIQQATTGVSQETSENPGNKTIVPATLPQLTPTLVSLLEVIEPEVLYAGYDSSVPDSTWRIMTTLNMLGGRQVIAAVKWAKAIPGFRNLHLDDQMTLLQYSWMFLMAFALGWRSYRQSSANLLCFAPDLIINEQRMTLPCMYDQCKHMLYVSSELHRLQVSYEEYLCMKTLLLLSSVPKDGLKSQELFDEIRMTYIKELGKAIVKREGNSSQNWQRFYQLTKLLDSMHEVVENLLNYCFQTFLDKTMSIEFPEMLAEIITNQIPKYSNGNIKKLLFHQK
Outline: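 Antagonist-mode qHTS: compound titrations added to GRE-bla HeLa cells, then dexamethasone 2 nM final; 18 h, 37 C. CCF4 FRET fluorescence normalized to dexamethasone and DMSO; IC50 from Hill fit.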

[15] = molecular target: Vitamin D3 receptor (Homo sapiens) (UniProt P11473); test: qHTS assay for small molecule antagonists of vitamin D receptor signaling (AID 588541; calls by dose curve)
Chain of Vitamin D3 receptor (Homo sapiens) (P11473 whole entry, looked up): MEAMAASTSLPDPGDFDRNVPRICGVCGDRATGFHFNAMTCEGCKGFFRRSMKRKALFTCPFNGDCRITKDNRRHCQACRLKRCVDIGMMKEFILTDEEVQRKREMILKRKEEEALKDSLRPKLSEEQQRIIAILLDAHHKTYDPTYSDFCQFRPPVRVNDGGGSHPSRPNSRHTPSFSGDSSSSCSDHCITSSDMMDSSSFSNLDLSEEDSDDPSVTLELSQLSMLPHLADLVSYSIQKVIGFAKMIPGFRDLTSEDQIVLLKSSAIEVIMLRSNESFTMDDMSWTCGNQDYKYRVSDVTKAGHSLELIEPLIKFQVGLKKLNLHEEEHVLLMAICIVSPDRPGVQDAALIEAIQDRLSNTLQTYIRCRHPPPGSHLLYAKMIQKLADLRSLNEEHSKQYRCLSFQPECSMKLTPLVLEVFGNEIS
Outline: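 VDR-UAS-bla HEK293T cells (2000/well, 2% charcoal-stripped FBS) were treated with titrated compounds plus 1-alpha,25-dihydroxyvitamin D3 (50 nM or 3 nM final) for 16 h at 37 C. CCF4 beta-lactamase fluorescence was read; Hill fits gave IC50.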

[16] = qHTS assay for small molecule disruptors of the mitochondrial membrane potential - 5 hr assay (AID 651755; calls by dose curve; note: % is set by controls: 0 for no effect and ±100 for the full control effect; nearly all actives have a fitted effect of over 40% in size)
Outline: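 Seed HepG2 overnight, add compound, incubate 5 hr at 37C and 5% CO2, stain 30 min with Mito-MPS, then measure monomer (490/535 nm) and aggregate (540/590 nm) fluorescence.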

[17] = qHTS assay for small molecule antagonists of the retinoid-related orphan receptor gamma (ROR-gamma) signaling pathway - cell viability counter screen (AID 720652; active = well fitted curve in the direction sought with a large enough effect in the repeat runs; an effect the other way counts as inactive or inconclusive)
Outline: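 Cytotoxicity counter screen: intracellular ATP (CellTiter-Glo luminescence) measured in the doxycycline-induced CHO RORE-luciferase reporter line after 16 hr compound exposure at 37 C, 5% CO2.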

CP291 = test: qHTS profiling for inhibitors of Plasmodium falciparum proliferation (AID 504749);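 note: 0% = DMSO vehicle and full inhibition = artemisinin control; nearly all actives have a fitted effect of over 60% in size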; conditions: P. falciparum in erythrocytes, SYBR Green DNA, 72 h; series mostly up to 28.7 µM
Outline: as §1

CP203 = test: as above; conditions: P. falciparum in erythrocytes, SYBR Green DNA, 72 h; series mostly up to 28.7 µM
Outline: as §1

CCCN1CCc2cc(O)cc3c2C1Cc1ccc(O)c(O)c1-3 (stereo unspecified)
active: Potency [1] 3.98 µM | Potency [2] 3.55 µM
inactive: Potency [3] | outcome [4] | Potency [5]

O=C(O)C1=CCCN(CCOC(c2ccc(C(F)(F)F)cc2)c2ccc(C(F)(F)F)cc2)C1
inactive: outcome [6]

CCc1c(C(=O)OC)ncc2[nH]c3cc(OC)c(OC)cc3c12
active: Potency [2] 10 µM
inactive: Potency [3] | outcome [4] | Potency [5]

COc1ccc2c(c1O)-c1c(OC)c(OC)cc3c1[C@H](C2)N(C)CC3
inactive: outcome [6]

C[C@]12CC[C@H](O)CC1=CCC1C2CC[C@]2(C)C(=O)CC[C@@H]12 (stereo partly specified)
inactive: Potency [1] | Potency [2] | Potency [3] | outcome [4] | Potency [5] | outcome [6] | Potency (ICS)

CCCN(C/C=C\I)[C@@H]1CCc2ccc(O)cc2C1
inactive: outcome [6]

ClC(Cl)=C(c1ccc(Cl)cc1)c1ccc(Cl)cc1
inactive: Potency [7] > 92 µM | Potency [8] | caspase-3 activation [9] 0.557% and 1.81% | Potency [10] | Potency [11] | Potency [12] | Potency [13] | Potency [14] | outcome [15] | Potency [16]

CCCN1CCc2cccc3c2C1Cc1ccc(O)c(O)c1-3 (stereo unspecified)
inactive: Potency [3] | outcome [4] | Potency [5]
active: Potency [1] 2.51 µM | Potency [2] 2 µM

CCNc1nc(Cl)nc(NC(C)C)n1
inactive: Potency [7] > 92 µM | Potency [8] | caspase-3 activation [9] 0.071% | Potency [10] | Potency [11] | Potency [12] | Potency [13] | Potency [14] | outcome [15] | Potency [17]

C=CCc1ccc2c(c1)OCO2
inactive: Potency [7] > 92 µM | Potency [8] | caspase-3 activation [9] 1.31% | Potency [11] | Potency [12] | Potency [14] | outcome [15]

O=C(OC1CCN(CCCl)CC1)C(c1ccccc1)c1ccccc1
active: Potency [1] 12.6 µM | Potency [2] 11.2 µM
inactive: Potency [3] | outcome [4] | Potency [5]

Cc1nnc2ccc(-c3cccc(C(F)(F)F)c3)nn12
inactive: outcome [6]

O=C(O)COc1ccc(Cl)cc1Cl
inactive: Potency [7] > 92 µM | Potency [8] | caspase-3 activation [9] -0.262% and -0.585% | Potency [10] | Potency [11] | Potency [12] | Potency [14] | outcome [15] | Potency [16] | Potency [17]

CC(C)C[C@H]1C(=O)N2CCCC2[C@]2(O)O[C@](NC(=O)[C@@H]3C=C4c5cccc6[nH]c(Br)c(c56)C[C@H]4N(C)C3)(C(C)C)C(=O)N12 (stereo partly specified)
inactive: Potency [5]
active: Potency [1] 2.51 µM | Potency [2] 1.58 µM

CNC(=O)O/N=C/C(C)(C)SC
inactive: Potency [7] > 92 µM | Potency [8] | Potency [10] | Potency [11] | Potency [12] | Potency [13] | Potency [14] | Potency [16] | Potency [17]

COc1cc2c(cc1O)CC1c3c(cc(O)c(OC)c3-2)CCN1C (stereo unspecified)
inactive: outcome [6]

C=CCc1ccc(OC)cc1
inactive: Potency [7] > 92 µM | Potency [10] | Potency [11] | Potency [12] | Potency [17]

CC(C)[C@@]1(NC(=O)[C@@H]2C[C@@H]3c4cccc5[nH]cc(c45)C[C@H]3N(C)C2)O[C@@]2(O)C3CCCN3C(=O)[C@H](Cc3ccccc3)N2C1=O (stereo partly specified)
active: Potency [1] 2.24 µM | Potency [2] 0.891 µM
inactive: Potency [3] | outcome [4]

CCNC[C@H](O)c1cccc(O)c1
inactive: Potency (CP291) | Potency (ICS)

C[C@@]12CC[C@H]3[C@@H](CC[C@@H]4C[C@H]5S[C@H]5C[C@]43C)[C@H]1CC[C@H]2O
inactive: Potency (CP203) | Potency (CP291)

C[N+]1([O-])[C@@H]2CC(OC(=O)[C@@H](CO)c3ccccc3)C[C@@H]1[C@H]1O[C@H]12 (stereo partly specified)
inactive: Potency (CP203) | Potency (CP291) | Potency (ICS)

C/C=C/c1ccc2c(c1)OCO2
inactive: Potency [7] > 92 µM | caspase-3 activation [9] 2.64% | Potency [10] | Potency [11] | Potency [12] | outcome [6] | outcome [15] | Potency [17]

CC(C)c1c(CN(C)[C@@H](C)Cc2ccccc2)n(C)n(-c2ccccc2)c1=O
inactive: Potency (CP203) | Potency (CP291)

ClC1=C(Cl)C2(Cl)C3C(Cl)C=CC3C1(Cl)C2(Cl)Cl (stereo unspecified)
inactive: Potency [8] | caspase-3 activation [9] 5.51% | Potency [13] | Potency [14] | Potency [16]

CCc1cccc(CC)c1N(COC)C(=O)CCl
inactive: Potency [10] | Potency [13] | Potency [16] | Potency [17]

C[C@H]1CN(C2CCC(C#N)(c3ccc(F)cc3)CC2)CC[C@@]1(C(=O)O)c1ccccc1 (stereo partly specified)
inactive: Potency (CP203) | Potency (CP291) | Potency (ICS)

O=S1OCC2C(CO1)C1(Cl)C(Cl)=C(Cl)C2(Cl)C1(Cl)Cl (stereo unspecified)
inactive: Potency [8] | Potency [13] | outcome [15]

CC(=O)O[C@H]1CC[C@@]2(C)C(=CC[C@@H]3[C@H]2CC[C@]2(C)C(=O)CC[C@H]32)C1
inactive: Potency (CP203) | Potency (CP291) | Potency (ICS)

C[C@H](N)[C@@H](O)c1ccccc1
inactive: Potency (CP203) | Potency (ICS)

ClC1=C(Cl)C2(Cl)C3C4C=CC(C4)C3C1(Cl)C2(Cl)Cl (stereo unspecified)
inactive: caspase-3 activation [9] 6.54% | Potency [13] | Potency [14] | outcome [15] | Potency [16]

C#CCN(C)[C@@H](C)Cc1ccccc1
inactive: Potency (CP203) | Potency (CP291) | Potency (ICS)

CCOCN(C(=O)CCl)c1c(C)cccc1CC
inactive: Potency [16] | Potency [17]
